USP30 block: blocks human USP30 ubiquitin-rhodamine cleavage | purified USP30, Ub-rhodamine cleavage fluorescence | hit rate 5.3% among 47,000 | AID 1645860 | Q70CQ3 | inhibition, % at 25 µM
Target sequence (Q70CQ3 whole entry, looked up): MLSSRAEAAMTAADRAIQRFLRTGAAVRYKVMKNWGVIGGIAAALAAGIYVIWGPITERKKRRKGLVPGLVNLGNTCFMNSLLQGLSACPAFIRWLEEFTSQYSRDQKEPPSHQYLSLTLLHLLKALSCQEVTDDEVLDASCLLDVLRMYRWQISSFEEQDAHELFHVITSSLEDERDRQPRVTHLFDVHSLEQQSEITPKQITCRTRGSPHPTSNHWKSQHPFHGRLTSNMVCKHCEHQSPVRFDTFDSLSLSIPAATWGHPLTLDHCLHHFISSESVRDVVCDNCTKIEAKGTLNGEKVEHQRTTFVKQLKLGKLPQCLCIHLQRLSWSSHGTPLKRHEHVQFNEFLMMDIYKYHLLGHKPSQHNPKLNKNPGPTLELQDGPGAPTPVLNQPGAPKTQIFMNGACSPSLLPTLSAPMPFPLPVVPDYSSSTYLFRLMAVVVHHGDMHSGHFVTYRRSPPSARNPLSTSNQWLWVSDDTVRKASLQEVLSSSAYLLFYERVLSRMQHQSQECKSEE
USP10 inh: human USP10 deubiquitinase inhibition | inhibition, % at 20 µM | hit rate 1.1% among 47,000 | purified USP10, Ub-rhodamine fluorescence, 60 min
OTUD3 inh: inhibitors of human OTUD3 deubiquitinase; Q5T2D3; purified OTUD3, Ub-rhodamine fluorescence, 2 h; inhibition, % at 25 µM; hit rate 0.7% among 47,000; AID 1645858
USP17 inh: blocks human USP17 ubiquitin-rhodamine cleavage. AID 1645855. purified USP17, Ub-rhodamine cleavage fluorescence, 3 h. hit rate 6.5% among 47,000. A8MUK1. inhibition, % at 50 µM
USP8 inh: blocks human USP8 ubiquitin-rhodamine cleavage. purified USP8, Ub-rhodamine cleavage fluorescence, 30 min. inhibition, % at 20 µM. hit rate 4.2% among 47,000
USP28 inh: inhibitors of human USP28 deubiquitinase | purified USP28, Ub-rhodamine cleavage fluorescence, 30 min | AID 1645857 | hit rate 3% among 47,000 | inhibition, % at 25 µM | Q96RU2
Large screens that a line does not name were inactive. In the library only some 13% were active in any assay of this set; here they are far more common. Rule as the data show it: active = inhibition above about 30%; inactive = the rest.

COc1ccc(-c2nc3cnccc3o2)cc1NC(=O)c1cccc(F)c1	USP17 inh 49
COc1ccc(N(CC(=O)NC2CCCCC2)C(=O)c2ccc(-c3ccccc3)[nH]2)cc1OC	USP17 inh 78
Cc1ccc(S(=O)(=O)N[C@H]2C[C@H]3CN(C(C)C)c4ccccc4CN3C2)cc1	none
COc1cc2[nH]c(=O)n(Cc3ccc(C(=O)N4CCN(C5CCCCC5)CC4)cc3)c(=O)c2cc1OC	USP30 block 33.2
Nc1c(C(=O)c2ccco2)sc2c1c(=O)[nH]c(=O)n2Cc1ccc2c(c1)OCO2	USP8 inh 53.7
Cc1cccc(C(C)C)c1NC(=O)COC(=O)c1cc2ccccc2oc1=O	none
c1cncc(-c2nc(Nc3ccc4c(c3)OCCCO4)c3ccccc3n2)c1	USP17 inh 40
CCCCN(c1ccccc1)S(=O)(=O)c1cccc(C(=O)Nc2cccc(C(C)=O)c2)c1	none
COc1cc(C(=O)Nc2ccccc2Cc2ccccc2)cc(OC)c1OC	USP30 block 36, USP17 inh 32
CC1CCC(NC(=O)C2(C)Cc3ccccc3C(=O)N2C2CCCCC2)CC1 (centres undefined)	USP30 block 30.2
CC(=O)Nc1nsc(N2CCC(C(=O)N3CCN(c4ccc(C)cc4)CC3)CC2)n1	none
CCOc1ccccc1NC(=O)CC1C(=O)N(Cc2ccccn2)c2nc3ccccc3n21 (centres undefined)	none
Cc1ccccc1CCNC(=O)c1cc(C2CC2)nc2c1cnn2C(C)C	none
Cc1ccc(CCNC(=O)c2cnc3sc4c(n3c2=O)CCC4)cc1	none
CCCCOc1ccccc1C(=O)Nc1ccc(OCC)c2ncccc12	USP8 inh 43.9
CCc1ccccc1NC(=O)Cn1c(SCc2ccc(F)cc2)nc2cccnc21	USP30 block 57.0, USP10 inh 36.5, USP17 inh 86.3, USP8 inh 69.7, USP28 inh 42.8
O=C(Nc1ccncc1)c1ccc[nH]c1=O	none
CC(C)(C)c1ccc(Nc2nc(-c3cccnc3)nc3ccccc23)cc1	none
Cc1ccc(C2CC(=O)c3cnc(NC(=O)C4CC4)nc3C2)cc1 (centres undefined)	none
CC(=O)N1CCCC(c2nnc3n2CCN(Cc2ccccc2Cl)CC3)C1 (centres undefined)	none
O=C(CC1c2ncccc2C(=O)N1Cc1ccc(F)cc1)N1CCOCC1 (centres undefined)	none
CN(Cc1ccccc1)C(=O)c1nnn(-c2ccccc2)n1	none
O=C(CCc1nnc2n(Cc3ccccc3)c(=O)c3ccccc3n12)N1CCN(c2ccccn2)CC1	USP30 block 60, USP17 inh 35
COc1ccc(-c2nn(-c3ccccc3)c3[nH]c(=O)c(CNCc4cccs4)cc23)cc1OC	USP8 inh 78
O=C(Nc1ccccc1)c1nc(-c2cn(-c3ccccc3)nn2)no1	USP30 block 41
Cc1cccc(NC(=O)Cn2cc(C(=O)N3CCCCC3)c(=O)c3ccc(C)nc32)c1	none
Cc1ccc(CNC(=O)Cc2nnc(-c3ccccn3)o2)cc1	none
CCn1cc(C(=O)Nc2ccc3ccccc3c2)c(=O)c2ccc(C)nc21	USP17 inh 33
COC(=O)c1ccc(C2c3c(C)nn(-c4ccc([N+](=O)[O-])cc4)c3N=C3C(=O)Nc4ccccc4N32)cc1 (centres undefined)	none
O=C(NCc1ccccc1)c1cc(-c2ccn(CC3CC3)n2)n2ccccc12	none
CC1(C)Cc2c(c(-c3ccco3)nc3sc4c(NCc5ccccn5)ncnc4c23)CO1	USP17 inh 38
COc1ccc(C(=O)Nc2cc(F)c3nc(N4CCOCC4)ccc3c2)c(OC)c1	USP17 inh 73, USP8 inh 78
CC(C)N1C(=O)C2COCCN2C(=O)c2cc3c(cc21)OCO3 (centres undefined)	USP17 inh 36.9 (no result: USP30 block, USP28 inh)
CCCc1ccc(C(C)NC(=O)c2cnn3c(C(F)F)cc(-c4ccc(OC)cc4)nc23)cc1 (centres undefined)	USP17 inh 33.6
Cc1cccc(NC(=O)Cn2c(C)cc(=O)n3nc(-c4cccs4)nc23)c1	USP17 inh 47
COc1ccc(Cn2c(=O)[nH]c3cc(C(=O)N4CCC(Cc5ccccc5)CC4)ccc3c2=O)cc1	USP30 block 37.3
CC(Nc1ccccc1)c1nc2scc(-c3ccccc3)c2c(=O)[nH]1 (centres undefined)	none
Cn1c(CCN2CCCCC2)nc2cc(NC(=O)COc3ccc(Cl)cc3)ccc21	none
CCS(=O)(=O)N1CCCc2cc(C(=O)Nc3ccccc3OC)ccc21	none
CCc1nnc(C2(c3cccc(F)c3)CCOCC2)o1	none
COCCn1c(C)cc(C(=O)COc2ncnc3scc(-c4ccc(F)cc4)c23)c1C	none
COc1ccc(NC(=O)c2nnn(-c3ccccc3)c2C)cc1Cl	none
CCc1ccccc1NC(=O)CNC(=O)c1cc2ccccc2o1	none
Fc1cc2c(c(CSc3nnc4ccccn34)c1)OC(c1ccccc1)OC2 (centres undefined)	USP8 inh 49
CCOC(=O)N1CCN(C(=O)c2ccc(Cn3c(=O)[nH]c4cc(OC)c(OC)cc4c3=O)cc2)CC1	none
CC1CCCCN1CCCNC(=O)c1ccc(N2CCc3ccccc32)s1 (centres undefined)	USP28 inh 56.3
CC1CCC(NC(=O)c2ccccc2N2C(=O)N3CCc4c([nH]c5ccccc45)[C@@]3(C)C2=O)CC1 (some centres undefined)	none
O=C(Cn1c(=O)c2sccc2n(Cc2ccc([N+](=O)[O-])cc2)c1=O)NCCc1ccccc1	USP30 block 50, USP10 inh 38
c1ccc2c(-c3nc(C4CC4)no3)nnc(NC3CCCC3)c2c1	USP30 block 39, USP28 inh 36
O=C(NCc1ccc(-c2nc3cnccc3o2)cc1)c1cc2ccccc2o1	USP17 inh 81
Cc1ccc(-c2nn(C(C)(C)C)c3ncnc(NS(=O)(=O)c4ccc(Cl)cc4)c23)cc1	USP10 inh 42
COc1ccccc1OCC(=O)Nc1ccc(S(=O)(=O)Nc2cc(C)cc(C)c2)cc1	none
COc1ccc(-c2[nH]nc3c2C(c2ccc(OC)cc2)CC(=O)O3)cc1 (centres undefined)	none
CC(=O)N[C@@H]1C[C@H](c2cc(F)ccc2F)O[C@@H]2CCCC[C@@H]12	none
CCCCOc1ccc(C(=O)NC2(c3nc(-c4cccnc4)no3)CCCCC2)cc1	USP30 block 32.4
COc1cccc(OCCCn2c(C(C)NC(=O)c3ccco3)nc3ccccc32)c1 (centres undefined)	USP17 inh 51
COC(=O)c1cccc2cccc(Sc3ccccc3C#N)c12	none
O=C(NC1CCCCC1)c1cc2c(cn1)[nH]c1ccccc12	USP28 inh 59
O=C(Nc1cccc(-c2nc3cnccc3o2)c1)c1cccc(F)c1	USP17 inh 76 (no result: USP30 block, USP28 inh)
